± gives the standard deviation of the averaged measurements.
Assays:
Assay in all cases: promoter activity interaction Z-score (Lux/OD deviation from empty-vector control); higher = stronger promoter induction by the compound
[1] = test system: E. coli BW25113 acrABp lux reporter
Method in brief: (§1)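 OD600 and luminescence of E. coli BW25113 reporter cultures (40 µl LB Lennox, 384-well plates, 37°C) were measured every 30 min for 12 h. Integration ran over 0–8 h for wild type or 1–9 h for deletion strains, and wells with growth below 10% of the median were dropped. The score is the Z-transformed residual of growth-normalised luminescence fitted against a control.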

[2] = test system: E. coli BW25113 marRABp lux reporter
Method in brief: as §1

[3] = test system: E. coli BW25113 micFp lux reporter
Method in brief: as §1

[4] = test system: E. coli BW25113 ompFp lux reporter
Method in brief: as §1

[5] = test system: E. coli BW25113 robp lux reporter
Method in brief: as §1

[6] = test system: E. coli BW25113 soxSp lux reporter
Method in brief: as §1

[7] = test system: E. coli BW25113 tolCp lux reporter
Method in brief: as §1

[8] = 21 µg/ml, genetic background: wild type
[9] = 21 µg/ml, genetic background: ΔmarA
[10] = 21 µg/ml, genetic background: Δrob
[11] = 21 µg/ml, genetic background: ΔsoxS
[12] = 42 µg/ml, genetic background: wild type
[13] = 42 µg/ml, genetic background: ΔmarA
[14] = 42 µg/ml, genetic background: Δrob
[15] = 42 µg/ml, genetic background: ΔsoxS
[16] = 84.1 µg/ml, genetic background: wild type
[17] = 84.1 µg/ml, genetic background: ΔmarA
[18] = 84.1 µg/ml, genetic background: Δrob
[19] = 84.1 µg/ml, genetic background: ΔsoxS
[20] = 168.2 µg/ml, genetic background: wild type
[21] = 168.2 µg/ml, genetic background: ΔmarA
[22] = 168.2 µg/ml, genetic background: Δrob
[23] = 168.2 µg/ml, genetic background: ΔsoxS

COc1ccc2cc3[n+](cc2c1OC)CCc1cc2c(cc1-3)OCO2 [Berberine]
promoter activity interaction Z-score [1, 8]: 0.0236 ± 0.072 | promoter activity interaction Z-score [1, 9]: -0.475 ± 0.1 | promoter activity interaction Z-score [1, 10]: -0.306 ± 0.009 | promoter activity interaction Z-score [1, 11]: 0.123 ± 0.39 | promoter activity interaction Z-score [1, 12]: -0.0191 ± 0.052 | promoter activity interaction Z-score [1, 13]: -0.27 ± 0.38 | promoter activity interaction Z-score [1, 14]: -0.196 ± 0.1 | promoter activity interaction Z-score [1, 15]: 0.128 ± 0.55 | promoter activity interaction Z-score [1, 16]: -0.175 ± 0.13 | promoter activity interaction Z-score [1, 17]: -0.268 ± 0.47 | promoter activity interaction Z-score [1, 18]: -0.263 ± 0.31 | promoter activity interaction Z-score [1, 19]: 0.253 ± 1.1 | promoter activity interaction Z-score [1, 20]: -0.0717 ± 0.13 | promoter activity interaction Z-score [1, 21]: -1.16 ± 0.13 | promoter activity interaction Z-score [1, 22]: -0.157 ± 0.19 | promoter activity interaction Z-score [1, 23]: 0.745 ± 1.3 | promoter activity interaction Z-score [2, 8]: -0.142 ± 0.16 | promoter activity interaction Z-score [2, 9]: -0.0869 ± 0.24 | promoter activity interaction Z-score [2, 10]: -0.003 ± 0.15 | promoter activity interaction Z-score [2, 11]: 0.0721 ± 0.0037 | promoter activity interaction Z-score [2, 12]: -0.183 ± 0.049 | promoter activity interaction Z-score [2, 13]: -0.0953 ± 0.12 | promoter activity interaction Z-score [2, 14]: -0.278 ± 0.1 | promoter activity interaction Z-score [2, 15]: -0.0367 ± 0.026 | promoter activity interaction Z-score [2, 16]: -0.286 ± 0.35 | promoter activity interaction Z-score [2, 17]: 0.056 ± 0.18 | promoter activity interaction Z-score [2, 18]: -0.324 ± 0.01 | promoter activity interaction Z-score [2, 19]: -0.135 ± 0.015 | promoter activity interaction Z-score [2, 20]: -0.373 ± 0.17 | promoter activity interaction Z-score [2, 21]: -0.165 ± 0.027 | promoter activity interaction Z-score [2, 22]: -0.287 ± 0.045 | promoter activity interaction Z-score [2, 23]: -0.015 ± 0.094 | promoter activity interaction Z-score [3, 8]: -0.242 ± 0.064 | promoter activity interaction Z-score [3, 9]: 0.146 ± 0.14 | promoter activity interaction Z-score [3, 10]: -0.0671 ± 0.15 | promoter activity interaction Z-score [3, 11]: -0.125 ± 0.15 | promoter activity interaction Z-score [3, 12]: 0.0805 ± 0.15 | promoter activity interaction Z-score [3, 13]: 0.226 ± 0.014 | promoter activity interaction Z-score [3, 14]: 0.0807 ± 0.046 | promoter activity interaction Z-score [3, 15]: 0.68 ± 0.077 | promoter activity interaction Z-score [3, 16]: 0.36 ± 0.12 | promoter activity interaction Z-score [3, 17]: 0.426 ± 0.11 | promoter activity interaction Z-score [3, 18]: 0.14 ± 0.12 | promoter activity interaction Z-score [3, 19]: 0.7 ± 0.18 | promoter activity interaction Z-score [3, 20]: 0.445 ± 0.051 | promoter activity interaction Z-score [3, 21]: 0.425 ± 0.057 | promoter activity interaction Z-score [3, 22]: 0.095 ± 0.17 | promoter activity interaction Z-score [3, 23]: 2.075 ± 0.006 | promoter activity interaction Z-score [4, 8]: -0.331 ± 0.05 | promoter activity interaction Z-score [4, 9]: -0.189 ± 0.11 | promoter activity interaction Z-score [4, 10]: -0.392 ± 0.37 | promoter activity interaction Z-score [4, 11]: -0.128 ± 0.0057 | promoter activity interaction Z-score [4, 12]: -0.202 ± 0.02 | promoter activity interaction Z-score [4, 13]: -0.182 ± 0.032 | promoter activity interaction Z-score [4, 14]: 0.159 ± 0.48 | promoter activity interaction Z-score [4, 15]: -0.184 ± 0.26 | promoter activity interaction Z-score [4, 16]: -0.592 ± 0.13 | promoter activity interaction Z-score [4, 17]: 0.181 ± 0.27 | promoter activity interaction Z-score [4, 18]: -0.302 ± 0.21 | promoter activity interaction Z-score [4, 19]: 0.222 ± 0.86 | promoter activity interaction Z-score [4, 20]: -0.265 ± 0.1 | promoter activity interaction Z-score [4, 21]: -0.655 ± 0.28 | promoter activity interaction Z-score [4, 22]: -0.0984 ± 0.32 | promoter activity interaction Z-score [4, 23]: 0.615 ± 1.2 | promoter activity interaction Z-score [5, 8]: -0.384 ± 0.27 | promoter activity interaction Z-score [5, 9]: -0.668 ± 0.061 | promoter activity interaction Z-score [5, 10]: -0.229 ± 0.035 | promoter activity interaction Z-score [5, 11]: 1.02 ± 0.67 | promoter activity interaction Z-score [5, 12]: -0.378 ± 0.14 | promoter activity interaction Z-score [5, 13]: -0.587 ± 0.51 | promoter activity interaction Z-score [5, 14]: -0.855 ± 0.25 | promoter activity interaction Z-score [5, 15]: -0.0756 ± 0.39 | promoter activity interaction Z-score [5, 16]: -0.935 ± 0.66 | promoter activity interaction Z-score [5, 17]: -0.613 ± 0.14 | promoter activity interaction Z-score [5, 18]: -0.951 ± 0.11 | promoter activity interaction Z-score [5, 19]: -0.288 ± 0.24 | promoter activity interaction Z-score [5, 20]: -0.906 ± 0.21 | promoter activity interaction Z-score [5, 21]: -1.18 ± 0.24 | promoter activity interaction Z-score [5, 22]: -0.88 ± 0.11 | promoter activity interaction Z-score [5, 23]: -0.247 ± 0.37 | promoter activity interaction Z-score [6, 8]: 0.0121 ± 0.039 | promoter activity interaction Z-score [6, 9]: 0.176 ± 0.081 | promoter activity interaction Z-score [6, 10]: 0.152 ± 0.084 | promoter activity interaction Z-score [6, 11]: -0.0133 ± 0.085 | promoter activity interaction Z-score [6, 12]: 0.0147 ± 0.0098 | promoter activity interaction Z-score [6, 13]: 0.336 ± 0.2 | promoter activity interaction Z-score [6, 14]: 0.0622 ± 0.0015 | promoter activity interaction Z-score [6, 15]: -0.227 ± 0.048 | promoter activity interaction Z-score [6, 16]: -0.148 ± 0.0029 | promoter activity interaction Z-score [6, 17]: 0.232 ± 0.064 | promoter activity interaction Z-score [6, 18]: 0.0295 ± 0.037 | promoter activity interaction Z-score [6, 19]: -0.359 ± 0.27 | promoter activity interaction Z-score [6, 20]: -0.174 ± 0.033 | promoter activity interaction Z-score [6, 21]: 0.0364 ± 0.046 | promoter activity interaction Z-score [6, 22]: -0.0651 ± 0.054 | promoter activity interaction Z-score [6, 23]: -0.426 ± 0.38 | promoter activity interaction Z-score [7, 8]: 0.227 ± 1.2 | promoter activity interaction Z-score [7, 9]: 0.771 ± 0.18 | promoter activity interaction Z-score [7, 10]: -0.361 ± 0.45 | promoter activity interaction Z-score [7, 11]: 0.909 ± 0.084 | promoter activity interaction Z-score [7, 12]: 0.235 ± 0.016 | promoter activity interaction Z-score [7, 13]: 1.1 ± 0.24 | promoter activity interaction Z-score [7, 14]: 0.305 ± 0.6 | promoter activity interaction Z-score [7, 15]: 0.638 ± 0.84 | promoter activity interaction Z-score [7, 16]: 0.735 ± 0.75 | promoter activity interaction Z-score [7, 17]: 0.534 ± 0.58 | promoter activity interaction Z-score [7, 18]: 0.496 ± 0.28 | promoter activity interaction Z-score [7, 19]: -0.159 ± 0.1 | promoter activity interaction Z-score [7, 20]: 0.2 ± 1.1 | promoter activity interaction Z-score [7, 21]: -0.272 ± 1.3 | promoter activity interaction Z-score [7, 22]: 0.279 ± 0.36 | promoter activity interaction Z-score [7, 23]: 1.31 ± 0.19

— the supplement of paper PMC12282887
